Activity calls are given as the source filed them. Entries that show only a call come without a potency. Unless noted, calls come from the whole dose curve; as a rule, active = well fitted curve in the direction sought with a large enough effect in the repeat runs; inconclusive = weak or mixed curves; inactive = no such curve, though single readings can be large; an effect the other way counts as inactive or inconclusive.
Key:
[1] = qHTS assay for small molecule disruptors of the mitochondrial membrane potential (AID 720635); settings: HepG2 mitochondrial membrane potential, Mito-MPS dye ratio; series mostly up to 83.2 µM; note: potency is the fitted concentration of half-maximal effect
Procedure, shortened: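 Mitochondrial membrane potential tracked with Mito-MPS dye, red aggregates (ex 540/em 590 nm) against green monomers (ex 490/em 535 nm). Compound treatment 1 hr at 37C, dye 30 min in HepG2.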

[2] = qHTS assay to test for compound auto fluorescence at 535 nm (green) in HEK293 cells (AID 720680); settings: green autofluorescence 485/535 nm; series mostly up to 46 µM
[3] = qHTS assay to test for compound auto fluorescence at 590 nm (red) in HEK293 cell free culture (AID 720683); settings: cell-free medium autofluorescence, Ex540/Em590 red; series mostly up to 46 µM
Procedure, shortened: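 Red-channel autofluorescence of compounds in culture medium (DMEM, 10% FBS), no cells, measured at 540/590 nm. Rose Bengal sodium is the reference fluorophore for equivalence.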

[4] = qHTS assay to test for compound auto fluorescence at 590 nm (red) in HepG2 cell free culture (AID 720684); settings: cell-free medium autofluorescence, red 540/590 nm; series mostly up to 46 µM
Procedure, shortened: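 Plate contents were MEM with 10% FBS plus test compound or DMSO, no cells. Fluorescence was recorded with 540 nm excitation and 590 nm emission.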

[5] = qHTS assay to test for compound auto fluorescence at 460 nm (blue) in HepG2 cell free culture (AID 720685); settings: Cell-free culture medium, blue autofluorescence 405/460 nm; series mostly up to 46 µM
Procedure, shortened: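 Compound (23 nL) or DMSO pinned into cell-free MEM with 10% FBS; blue fluorescence read at 405/460 nm excitation/emission, expressed as auto-fluorescence equivalency to triamterene.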

[6] = qHTS assay to test for compound auto fluorescence at 535 nm (green) in HepG2 cell free culture (AID 720686); settings: Cell-free medium, green autofluorescence 485/535 nm; series mostly up to 46 µM
[7] = qHTS assay for identifying genotoxic compounds that show differential cytotoxicity against isogenic chicken DT40 cell lines with known DNA damage response pathways - wild type cell line (AID 743012); settings: DT40 wild type chicken cells viability, CellTiter-Glo, 40 h; series mostly up to 68.4 µM; note: nearly all actives have a fitted effect of over 60% in size; note: potency is the fitted concentration of half-maximal effect
Procedure, shortened: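 First, wild type DT40 cells were plated at 300 per well and equilibrated about 0.5 h at 37 C/5% CO2. Next, compounds in DMSO were added and exposure lasted 40 h. Finally, CellTiter-Glo was added for 30 min at room temperature and luminescence recorded.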

[8] = qHTS assay for identifying genotoxic compounds that show differential cytotoxicity against isogenic chicken DT40 cell lines with known DNA damage response pathways - Rad54/Ku70 mutant cell line (AID 743015); settings: DT40 Rad54/Ku70 mutant viability, CellTiter-Glo, 40 h; series mostly up to 66.8 µM; note: nearly all actives have a fitted effect of over 60% in size; note: potency is the fitted concentration of half-maximal effect
[9] = qHTS assay to identify small molecule antagonists of the androgen receptor (AR) signaling pathway - cell viability counter screen (AID 743033; note: nearly all actives have a fitted effect of over 45% in size; note: potency is the fitted concentration of half-maximal effect); settings: AR-bla HEK293 viability, CellTiter-Glo luminescence, 16 h; series mostly up to 58.5 µM
[10] = qHTS assay to identify small molecule antagonists of the thyroid receptor (TR) signaling pathway - cell viability counter screen (AID 743064); settings: GH3.TRE-Luc viability, CellTiter-Fluor, 24 h; series mostly up to 70.3 µM; note: nearly all actives have a fitted effect of over 50% in size; note: potency is the fitted concentration of half-maximal effect
Procedure, shortened: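 Rat GH3 pituitary tumor cells stably expressing two TR response elements driving luciferase were plated, rested 4 h, then dosed with library compounds and T3 (1 nM final). After 23.5 h at 37 °C, CellTiter-Fluor was added for 30 min and fluorescence recorded.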

[11] = qHTS assay to identify small molecule antagonists of the thyroid receptor (TR) signaling pathway (AID 743065); settings: GH3.TRE-Luc, T3-stimulated luciferase inhibition, 23.5 h; series mostly up to 70.3 µM; note: nearly all actives have a fitted effect of over 55% in size; note: potency is the fitted concentration of half-maximal effect
Procedure, shortened: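 Antagonism measured as loss of luciferase signal in GH3 cells stably carrying a TRE-luciferase reporter, co-treated with compound and T3 (1 nM final) for 23.5 h at 37 C. Viability was read in the same well by CellTiter-Fluor.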

[12] = target: Estrogen receptor (Homo sapiens) (UniProt P03372); experiment: qHTS assay to identify small molecule agonists of the estrogen receptor alpha (ER-alpha) signaling pathway (AID 743075; calls by dose curve;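 note: HEK293 GripTite cells with ER-alpha and UAS-driven beta-lactamase reporter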; note: potency is the fitted concentration of half-maximal effect); settings: HEK293 ER-alpha-UAS-bla, beta-lactamase FRET ratio, 18 h; series mostly up to 70.1 µM
[13] = target: Estrogen receptor (Homo sapiens) (UniProt P03372); experiment: qHTS assay to identify small molecule agonists of the estrogen receptor alpha (ER-alpha) signaling pathway using the BG1 cell line (AID 743079); settings: BG1Luc4E2 cells, ERE-luciferase agonist, 22 h; series mostly up to 70.3 µM; note: nearly all actives have a fitted effect of over 20% in size; note: potency is the fitted concentration of half-maximal effect
[14] = qHTS assay to identify small molecule antagonists of the estrogen receptor alpha (ER-alpha) signaling pathway using the BG1 cell line (AID 743080; calls by dose curve;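 note: BG1 cells stimulated with 17beta-estradiol alongside compound; nearly all actives have a fitted effect of over 25% in size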; note: potency is the fitted concentration of half-maximal effect); settings: BG1Luc4E2 ERE-luciferase antagonist mode, luminescence; series mostly up to 70.3 µM
Procedure, shortened: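 Quantitative HTS on the Tox21 10K library: BG1 cells with endogenous ER-alpha and ERE-luciferase reporter, 17beta-estradiol stimulation, 21.5 h compound exposure, luminescence endpoint with parallel fluorescence cytotoxicity counter-read.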

[15] = target: Aryl hydrocarbon receptor (Homo sapiens) (UniProt P35869); experiment: qHTS assay to identify small molecule that activate the aryl hydrocarbon receptor (AhR) signaling pathway (AID 743085); settings: HepG2 AhR-luc (HG2L7.5c1), luciferase, 24 h; series mostly up to 70.3 µM; note: nearly all actives have a fitted effect of over 15% in size; note: potency is the fitted concentration of half-maximal effect;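 for activation: HG2L7.5c1 human HepG2 liver cells with stably integrated DRE-driven firefly reporter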
Procedure, shortened: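 Compounds were tested in HepG2 hepatocellular carcinoma cells harbouring a stably integrated luciferase gene under control of 20 DREs. Increased reporter signal after 24 h treatment at 37C was taken as AhR activation.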

[16] = target: Nuclear receptor subfamily 1 group I member 2 (Homo sapiens) (UniProt O75469); experiment: Human pregnane X receptor (PXR) activation by small molecules, qHTS assay (AID 1346985); settings: DPX-2 HepG2 CYP3A4-luciferase, 24 h; series mostly up to 38.3 µM; note: nearly all actives have a fitted effect of over 40% in size; note: potency is the fitted concentration of half-maximal effect
Procedure, shortened: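 DPX-2 cells (HepG2 co-transfected with a PXR response element and a CYP3A4-promoter luciferase construct) were seeded at 2,000 per well, rested 5 hr at 37C, then exposed to DMSO-dissolved compounds for 24 hr. Activation was read as luciferase luminescence.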

[17] = qHTS assay to test for compound auto fluorescence at 535 nm (green) in HepG2 cells (AID 720675); settings: green autofluorescence 485/535 nm, 1 h; series mostly up to 46 µM
[18] = target: Glucocorticoid receptor (Homo sapiens) (UniProt P04150); experiment: qHTS assay to identify small molecule agonists of the glucocorticoid receptor (GR) signaling pathway (AID 720691; active = well fitted activation curve with a large enough effect in the signal ratio in the repeat runs, not every such curve was filed as active; inconclusive = weak or mixed curves, or effect the other way; inactive = no such curve, though single readings can be large or run the other way; the % refers to the signal ratio); settings: GR-bla HeLa, beta-lactamase reporter ratio, 18 h; series mostly up to 62.4 µM
Procedure, shortened: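 qHTS in GR-bla HeLa cells: 4 h settling at 37 C/5% CO2, 18 h compound incubation at 37 C, 2 h LiveBLAzer B/G FRET substrate at room temperature, fluorescence intensity measured.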

[19] = target: Peroxisome proliferator-activated receptor gamma (Homo sapiens) (UniProt P37231); experiment: qHTS assay to identify small molecule agonists of the peroxisome proliferator-activated receptor gamma (PPARg) signaling pathway (AID 743094; active = well fitted activation curve with a large enough effect in the signal ratio in the repeat runs, not every such curve was filed as active; inconclusive = weak or mixed curves, or effect the other way; inactive = no such curve, though single readings can be large or run the other way; the % refers to the signal ratio); settings: HEK293H PPARg-UAS-bla, beta-lactamase FRET ratio, 17 h; series mostly up to 57 µM
Procedure, shortened: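 Compounds dissolved in DMSO were added to PPARg UAS-bla HEK293H cells for 17 h at 37C, and reporter expression was quantified by fluorescence intensity after 1 h with LiveBLAzer B/G FRET substrate.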

[20] = qHTS assay to test for compound auto fluorescence at 460 nm (blue) in HepG2 cells (AID 720687); settings: autofluorescence 405/460 nm, 1 h; series mostly up to 46 µM
Procedure, shortened: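 Blue-channel autofluorescence (Ex/Em 405/460 nm, triamterene-equivalent) was measured after 1 hr compound exposure at 37 C, 5% CO2. Cells were HepG2, plated overnight at 37 C in MEM plus 10% FBS.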

Sequence of Glucocorticoid receptor (Homo sapiens) (P04150 whole entry, looked up): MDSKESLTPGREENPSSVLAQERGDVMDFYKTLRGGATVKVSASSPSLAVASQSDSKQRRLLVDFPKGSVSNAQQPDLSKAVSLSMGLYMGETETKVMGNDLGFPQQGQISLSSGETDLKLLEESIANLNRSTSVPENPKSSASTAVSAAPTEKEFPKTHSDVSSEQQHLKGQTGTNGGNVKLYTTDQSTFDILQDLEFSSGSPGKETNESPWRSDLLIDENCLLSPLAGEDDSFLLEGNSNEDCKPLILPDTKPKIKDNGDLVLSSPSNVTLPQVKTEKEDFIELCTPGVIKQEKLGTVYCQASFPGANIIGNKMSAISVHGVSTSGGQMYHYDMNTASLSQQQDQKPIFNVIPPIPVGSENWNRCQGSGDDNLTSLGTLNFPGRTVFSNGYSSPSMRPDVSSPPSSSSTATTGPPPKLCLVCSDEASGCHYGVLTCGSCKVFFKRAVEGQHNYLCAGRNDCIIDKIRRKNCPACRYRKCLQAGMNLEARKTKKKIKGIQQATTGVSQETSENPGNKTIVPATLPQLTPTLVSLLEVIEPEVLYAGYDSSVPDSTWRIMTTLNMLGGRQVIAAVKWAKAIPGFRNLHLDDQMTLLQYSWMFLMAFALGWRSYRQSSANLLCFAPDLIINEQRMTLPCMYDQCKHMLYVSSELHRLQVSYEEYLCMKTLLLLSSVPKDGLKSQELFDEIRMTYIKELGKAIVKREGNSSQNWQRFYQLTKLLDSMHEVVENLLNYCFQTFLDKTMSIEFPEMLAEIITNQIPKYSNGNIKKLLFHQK
Sequence of Aryl hydrocarbon receptor (Homo sapiens) (P35869 whole entry, looked up): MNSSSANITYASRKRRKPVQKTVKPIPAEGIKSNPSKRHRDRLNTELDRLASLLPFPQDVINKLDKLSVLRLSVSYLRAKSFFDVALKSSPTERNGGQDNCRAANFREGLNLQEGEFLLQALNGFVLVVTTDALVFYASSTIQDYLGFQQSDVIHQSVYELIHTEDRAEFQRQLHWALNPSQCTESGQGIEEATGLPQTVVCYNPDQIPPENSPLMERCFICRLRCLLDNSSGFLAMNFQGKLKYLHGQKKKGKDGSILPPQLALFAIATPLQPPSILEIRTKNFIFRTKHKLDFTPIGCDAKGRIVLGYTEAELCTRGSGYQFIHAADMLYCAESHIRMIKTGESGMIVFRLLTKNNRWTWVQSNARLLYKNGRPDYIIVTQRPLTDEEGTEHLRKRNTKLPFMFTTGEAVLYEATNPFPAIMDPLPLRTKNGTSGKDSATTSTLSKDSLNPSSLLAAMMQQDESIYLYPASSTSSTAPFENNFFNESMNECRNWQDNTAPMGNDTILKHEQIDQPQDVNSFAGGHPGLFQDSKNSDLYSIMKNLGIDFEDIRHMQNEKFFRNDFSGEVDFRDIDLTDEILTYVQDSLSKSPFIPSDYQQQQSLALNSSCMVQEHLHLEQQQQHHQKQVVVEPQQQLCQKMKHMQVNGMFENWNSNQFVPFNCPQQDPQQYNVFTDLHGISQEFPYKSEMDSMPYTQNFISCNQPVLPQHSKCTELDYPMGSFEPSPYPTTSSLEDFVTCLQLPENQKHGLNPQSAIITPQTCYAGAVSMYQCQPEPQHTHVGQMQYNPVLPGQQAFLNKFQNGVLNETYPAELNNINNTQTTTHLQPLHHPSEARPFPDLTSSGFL
Sequence of Peroxisome proliferator-activated receptor gamma (Homo sapiens) (P37231 whole entry, looked up): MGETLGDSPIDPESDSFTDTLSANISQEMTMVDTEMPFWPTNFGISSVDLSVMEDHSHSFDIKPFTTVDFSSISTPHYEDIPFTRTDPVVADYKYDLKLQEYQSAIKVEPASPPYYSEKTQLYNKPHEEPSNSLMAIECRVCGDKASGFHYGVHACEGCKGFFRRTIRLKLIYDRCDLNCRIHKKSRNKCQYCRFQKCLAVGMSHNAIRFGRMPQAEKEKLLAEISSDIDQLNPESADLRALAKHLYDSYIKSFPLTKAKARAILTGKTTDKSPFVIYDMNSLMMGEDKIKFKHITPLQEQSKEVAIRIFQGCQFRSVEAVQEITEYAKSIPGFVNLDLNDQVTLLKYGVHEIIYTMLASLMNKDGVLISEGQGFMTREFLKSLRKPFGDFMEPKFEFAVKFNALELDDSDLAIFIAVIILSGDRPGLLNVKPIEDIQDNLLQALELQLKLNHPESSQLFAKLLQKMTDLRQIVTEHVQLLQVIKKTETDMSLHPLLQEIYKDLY
Sequence of Estrogen receptor (Homo sapiens) (P03372 whole entry, looked up): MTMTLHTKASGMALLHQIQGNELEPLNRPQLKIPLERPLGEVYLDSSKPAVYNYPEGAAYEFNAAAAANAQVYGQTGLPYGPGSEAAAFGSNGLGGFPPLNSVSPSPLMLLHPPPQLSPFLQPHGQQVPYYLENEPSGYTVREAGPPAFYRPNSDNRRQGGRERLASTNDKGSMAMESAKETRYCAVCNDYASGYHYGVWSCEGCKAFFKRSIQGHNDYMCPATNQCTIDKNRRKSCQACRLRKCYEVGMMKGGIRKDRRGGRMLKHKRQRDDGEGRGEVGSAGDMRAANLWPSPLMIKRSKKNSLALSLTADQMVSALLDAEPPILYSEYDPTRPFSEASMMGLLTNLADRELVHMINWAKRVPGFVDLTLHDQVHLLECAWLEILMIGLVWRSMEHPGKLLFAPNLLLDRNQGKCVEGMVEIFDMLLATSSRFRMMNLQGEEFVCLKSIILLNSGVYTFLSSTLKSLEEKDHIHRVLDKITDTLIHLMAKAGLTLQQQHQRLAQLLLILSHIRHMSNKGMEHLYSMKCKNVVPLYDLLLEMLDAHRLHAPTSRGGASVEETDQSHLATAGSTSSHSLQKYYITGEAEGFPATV

| Compound | Potency [1] | Potency [2] | outcome [3] | outcome [4] | Potency [5] | Potency [6] | Potency [7] | Potency [8] | Potency [9] | Potency [10] | Potency [11] | Potency [12] | Potency [13] | Potency [14] | Potency [15] | Potency [16] | Potency [17] | Potency [18] | Potency [19] | Potency [20] |
| --- | --- | --- | --- | --- | --- | --- | --- | --- | --- | --- | --- | --- | --- | --- | --- | --- | --- | --- | --- | --- |
| NC1=NC(=O)N2CC12 (configuration not stated) | inactive | inactive | inactive | inactive | inactive | inactive | inactive | inactive | inactive | inactive | inactive | inactive | inactive | inactive | inactive | inactive |  |  |  |  |
| CCCC(C)(COC(N)=O)COC(=O)NC1CC1 (configuration not stated) | inactive | inactive | inactive |  | inactive | inactive |  | inactive |  |  | inactive | inactive | inactive | inactive | inactive | inactive | inactive | inactive | inactive |  |
| CC(C)C[C@H](CN)CC(=O)O | inactive | inactive | inactive | inactive | inactive | inactive | inactive | inactive |  |  |  | inactive | 13.3 µM (active) | inactive | inactive | inactive | inactive | inactive | inactive | inactive |
| Cc1nnc2n1-c1ccc(Cl)cc1C(c1ccccc1Cl)=NC2 | inactive |  | inactive | inactive | inactive |  | inactive | inactive | inactive | inactive | inactive |  |  |  |  |  | inactive | inactive |  | inactive |
| CC[C@H]1[C@@H]2C[C@H]3[C@@H]4N(C)c5ccccc5[C@]45C[C@@H](C2[C@H]5O)N3[C@@H]1O (some centres not stated) |  | inactive |  | inactive | inactive | inactive |  | inactive | inactive | inactive | inactive | inactive | inactive | inactive | inactive |  | inactive | inactive | inactive | inactive |
| Cc1nnc2n1-c1ccc(Cl)cc1C(c1ccccc1)=NC2 |  | inactive | inactive | inactive | inactive | inactive |  |  | inactive |  |  | inactive |  | 11.9 µM (active) | inactive |  | inactive | inactive |  | inactive |
| CNC1(c2ccccc2Cl)CCCCC1=O (configuration not stated) |  | inactive | inactive | inactive | inactive | inactive |  | inactive | inactive | inactive |  | inactive | inactive | inactive | inactive |  | inactive | inactive | inactive | inactive |
| COc1ccc2c3c1O[C@H]1C(=O)CC[C@H]4[C@@H](C2)N(C)CC[C@]314 |  | inactive | inactive | inactive | inactive | inactive | inactive | inactive | inactive | inactive |  | inactive | inactive |  | inactive | inactive | inactive |  | inactive | inactive |
| C=CC[C@]1(O)CC[C@H]2[C@@H]3CCC4=CCCC[C@@H]4[C@H]3CC[C@@]21C | 9.44 µM (active) | inactive | inactive | inactive | inactive | inactive |  | inactive | inactive |  |  | 0.952 µM [inconclusive] (active) | 0.376 µM (active) |  |  |  | inactive | inactive | inactive |  |
| Cc1cc(C)cc(C(=O)OC2C[C@H]3CC[C@@H](C2)N3C)c1 (some centres not stated) |  | inactive | inactive | inactive | inactive | inactive | 2.98 µM (active) | 5.31 µM (active) | inactive |  | 18.8 µM (active) | inactive | inactive | inactive |  |  |  | inactive |  | inactive |
| Cc1cccc(C(C)c2cnc[nH]2)c1C (configuration not stated) | inactive |  | inactive |  | inactive |  |  |  |  | inactive |  |  |  |  | 11.9 µM (active) | inactive | inactive | inactive |  |  |
| CNC(=O)Oc1ccccc1C(=O)Nc1ccccc1 | 5.96 µM (active) | inactive | inactive | inactive | inactive |  | 29.8 µM (active) | 29.8 µM (active) | inactive | inactive |  | inactive |  |  | 23.7 µM (active) | 22.4 µM (active) | inactive | inactive | inactive | inactive |
| Oc1cccc[c]1[Hg][Cl] | 11.1 µM (active) | inactive |  | inactive | inactive | inactive | 0.473 µM (active) | 0.473 µM (active) | 10.7 µM (active) | 0.841 µM (active) | 0.473 µM (active) | 6.01 µM [inconclusive] (active) |  |  | inactive |  |  |  |  | inactive |
| C[C@]12CC[C@H]3[C@@H](CCC4=C(Cl)C(=O)CC[C@@]43C)[C@@H]1CC[C@@H]2O |  |  | inactive | inactive |  | inactive | 16.8 µM (active) | 23.7 µM (active) | inactive | inactive |  | 2.68 µM [inconclusive] (active) | 1.5 µM (active) |  | inactive |  | inactive |  | inactive | inactive |

Reference: PubChem BioAssay (Tox21)
